Shown are actives, neighbours in structure and some others; about 3.1% of the full set was active somewhere.
TRPM1 prom inh = reduces MITF-dependent TRPM1 promoter luciferase signal. SK-MEL-5 TRPM1 promoter luciferase, 24 h. inhibition, % at 12.5 µM. actives 0.83% (n = 330,000). AID 488899;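 active = mean inhibition across replicates of 60% or more, whatever share of single replicates reaches that level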
Peg3 promoter = reduces Peg3 promoter-driven luciferase expression in HeLa; HeLa PEG-Prom luciferase reporter, luminescence, overnight; inhibition, % at 20 µM; actives 1.7% (n = 360,000); AID 588405;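 active = inhibition of at least 50% at 20 µM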
KKLEB cytotox = reduces viability of KKLEB cystic fibrosis airway cells; KKLEB CF airway cells viability, ATPlite luminescence, overnight; hits give low values; cells stimulated with P. aeruginosa culture filtrate; activity change (cytotoxicity), % at 5 µM; actives 0.36% (n = 360,000); AID 602141;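 active = corrected activity change at or below -50% at 5 µM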
ABHD5-PLIN5 inh = ABHD5-PLIN5 protein interaction inhibition. Q00G26+Q8WTS1. Split G. princeps luciferase complementation, luminescence, 4 h. inhibition, % at 4 µM. actives 0.78% (n = 360,000). AID 602281;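 active = inhibition above the mean inhibition across every tested compound plus 3 SD, cut at about 22% in these data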;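 also: 0% = DMSO only wells and the 100% control is not disclosed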
Target sequence (Q00G26 whole entry, looked up): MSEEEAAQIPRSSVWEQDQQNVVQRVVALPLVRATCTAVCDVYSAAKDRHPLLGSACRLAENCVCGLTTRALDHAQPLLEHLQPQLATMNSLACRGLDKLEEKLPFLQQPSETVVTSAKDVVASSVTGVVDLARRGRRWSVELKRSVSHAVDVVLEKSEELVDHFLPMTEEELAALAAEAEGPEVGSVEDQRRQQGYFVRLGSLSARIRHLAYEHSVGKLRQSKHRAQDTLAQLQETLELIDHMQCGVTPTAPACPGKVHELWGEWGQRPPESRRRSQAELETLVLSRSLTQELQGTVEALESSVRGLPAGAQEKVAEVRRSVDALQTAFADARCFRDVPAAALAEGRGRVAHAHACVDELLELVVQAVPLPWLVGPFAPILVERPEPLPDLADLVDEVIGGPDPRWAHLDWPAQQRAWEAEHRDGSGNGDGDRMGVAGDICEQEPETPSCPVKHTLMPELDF
Target sequence (Q8WTS1 whole entry, looked up): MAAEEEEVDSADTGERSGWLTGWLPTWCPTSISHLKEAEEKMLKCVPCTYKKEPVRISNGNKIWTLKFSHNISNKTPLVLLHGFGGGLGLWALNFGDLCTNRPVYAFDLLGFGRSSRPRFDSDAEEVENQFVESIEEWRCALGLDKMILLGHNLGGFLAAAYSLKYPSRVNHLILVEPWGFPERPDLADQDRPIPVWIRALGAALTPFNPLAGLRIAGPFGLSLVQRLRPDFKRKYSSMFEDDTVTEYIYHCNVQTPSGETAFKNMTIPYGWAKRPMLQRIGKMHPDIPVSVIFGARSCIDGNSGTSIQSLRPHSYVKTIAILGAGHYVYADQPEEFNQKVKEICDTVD
HIF-2a inh = inhibitors of HIF-2a; actives 0.72% (n = 360,000); inhibition, % at 18.8 µM; 786-0 RCC cells HIF-2a reporter, luciferase luminescence, overnight; AID 624352;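 active = inhibition of the luminescence signal of 40% or more relative to plate controls, in a single-dose primary screen at 18.75 µM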
CF NFkB block = blocks PAF-induced NF-kB reporter in cystic fibrosis cells | actives 0.86% (n = 360,000) | AID 588850 | inhibition, % at 5 µM | KKLEB NF-kB-GFP reporter, GFP fluorescence overnight;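 active = at least 50% inhibition at 5 µM, scaled per plate between neutral and stimulator controls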;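 also: PAF is a Pseudomonas aeruginosa culture filtrate used as stimulus; plate controls were PAF-stimulated DMSO wells for no effect and unstimulated DMSO wells for full effect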
ABHD5-PLIN5 conf = confirmation of human ABHD5-PLIN5 interaction inhibitors | biochemical ABHD5-PLIN5 interaction, luminescence | actives 67% (n = 2,200) | inhibition, % at 4 µM | AID 651612 | shares compounds with ABHD5-PLIN5 inh; in the data active = inhibition above about 23%;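 also: 0% = DMSO vehicle wells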
HNF4 split-luc = counter-screen for ABHD5-PLIN5 inhibitors: HNF4 split-luciferase. inhibition, % at 4 µM. actives 77% (n = 2,200). HNF4 dimerization, luminescence, biochemical. shares compounds with ABHD5-PLIN5 inh. AID 651674;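 active = mean inhibition across replicate wells exceeding the computed hit threshold, cut at about 13% in these data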;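 also: light from luciferase halves that rejoin when HNF4 fusion proteins dimerize; 0% = DMSO only wells and the 100% control is not given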
Mdm2 MdmX conf = confirmation of inhibitors of human Mdm2/MdmX interaction, set 2; SaOS-2 split-luciferase Mdm2/MdmX complementation, luminescence; inhibition, % at 8 µM; AID 504601; actives 99% (n = 740); shares compounds with HIF-2a inh;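 active = mean inhibition of the luminescence signal across two replicates at or above 26 percent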
HIF-2a conf = confirmation of HIF-2a inhibitors; shares compounds with HIF-2a inh; 786-0 RCC cells, HIF-2a luciferase reporter luminescence, overnight; inhibition, % at 18.8 µM; actives 56% (n = 1,800); AID 651580;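 active = mean inhibition across four replicates of at least 40 percent at the single tested concentration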
HIF-1a cs = counter-screen for HIF-2a inhibitors: HIF-1a inhibition in MiaPaCa-2 cells; MiaPaCa-2 HIF-1a luciferase reporter, desferoxamine, overnight; inhibition, % at 18.8 µM; actives 72% (n = 1,800); AID 651589; shares compounds with HIF-2a inh;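 active = mean inhibition of the reporter signal across four replicates at the single tested dose of 50% or more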
Starred values were filed as active, the others as inactive; / = no result given.

SMILES	TRPM1 prom inh	Peg3 promoter	KKLEB cytotox	ABHD5-PLIN5 inh	HIF-2a inh	CF NFkB block	ABHD5-PLIN5 conf	HNF4 split-luc	HIF-2a conf	HIF-1a cs	others
CCN(CC(=O)Nc1c(F)cccc1F)C(=O)c1ccc(Cl)c(S(=O)(=O)N2CCCC2)c1	0.0	4.7	5.6	1.4	7.9	-4.8	/	/	/	/
COc1cc(NC(=O)Nc2nc(C(N)C3CCCCC3)cs2)cc(OC)c1OC (stereo not given)	/	25.2	10.0	8.4	4.0	6.5	/	/	/	/
COc1ccc(CN2[C@@H](CC(C)=O)c3ccc(/C=C/C(C)=O)cc3S2(=O)=O)cc1	28.4	105.8*	9.0	34.7*	42.8*	22.5	70.4*	62.3*	6.2	48.2
O=C1C=C(N2CCOCC2)CCC1	3.7	5.3	-4.1	26.9*	-6.1	-2.6	3.6	3.5	/	/
O=C1/C(=C/c2ccccc2[N+](=O)[O-])COc2ccccc21	84.5*	105.6*	-70.7*	57.5*	61.3*	86.1*	79.3*	76.3*	-104.0	103.0*
CC(C)(C)OC(=O)N1CCN(C(=O)[C@H](Cc2ccc(O)cc2)n2cc(CCO)nn2)CC1	-5.6	-1.1	4.8	4.4	8.5	-2.8	/	/	/	/
Cc1ccc(Nc2c([N+](=O)[O-])ccc3nonc23)c(C)c1	-10.7	5.7	-4.2	0.0	-5.6	13.7	/	/	/	/
CCOc1cc(C=C(C(=O)OC)C(=O)OC)ccc1OCc1ccc([N+](=O)[O-])cc1	57.5	106.5*	-2.3	65.7*	92.1*	30.8	96.2*	89.7*	98.3*	107.3*
COc1ccc(NC(=O)Nc2ccc3c(c2)C(=O)N([C@@H](C)CO)C[C@@H](C)[C@@H](CN(C)S(=O)(=O)c2cccs2)O3)cc1	-20.2	10.1	-1.8	-1.5	9.2	8.8	/	/	/	/
COc1ccc(C2=NN(C(=O)COC(=O)c3ccc(S(C)(=O)=O)c([N+](=O)[O-])c3)C(c3ccco3)C2)cc1 (stereo not given)	81.0*	94.5*	-79.5*	28.9*	61.1*	84.1*	50.7*	89.6*	7.0	103.0*	Mdm2 MdmX conf=103.2*
COc1ccc(CCNC(=O)Nc2nc(C(N)CCc3ccccc3)cs2)cc1OC (stereo not given)	/	27.7	0.6	-2.2	1.0	-0.3	/	/	/	/
CCCCOc1ccc(C(O)C(CN2CCCCC2)c2ccccc2)cc1 (stereo not given)	-6.4	-11.6	-5.8	5.4	4.8	14.9	/	/	/	/
O=C(c1ccc(Cl)c(S(=O)(=O)N2CCCCCC2)c1)N1CCCCC1	-8.4	-21.5	-1.6	-13.2	-55.3	-16.7	/	/	/	/
CCOc1ccc(N2C(=O)S/C(=C\c3ccc(O)c(OC)c3)C2=O)cc1	-16.7	-19.2	9.2	5.5	-33.2	-0.2	/	/	/	/
O=C1CCN(CCc2ccccc2)CCN1CCO	17.6	-1.7	-5.0	-2.1	10.1	24.4	/	/	/	/
COc1ccc2c(c1)[nH]c(=O)c1sc3ccccc3c12	16.1	12.3	5.2	10.0	-7.9	-16.2	/	/	/	/
COc1cccc(N2[C@@H](CC(C)=O)c3ccc(/C=C/C(C)=O)cc3S2(=O)=O)c1	34.0	99.8*	2.4	31.8*	44.7*	-25.8	65.2*	57.0*	12.0	32.5
CN(C)CCCNC(=O)/C(=C\c1ccc(-c2ccc(Br)cc2)o1)NC(=O)c1ccccc1	95.8*	75.5*	-70.5*	24.4*	41.0*	16.3	13.7	3.7	-8.1	106.4*
O=[N+]([O-])c1ccc2nonc2c1Nc1ccccc1	-3.8	17.7	-10.7	4.6	20.2	25.3	/	/	/	/
O=C(/C=C/c1ccccc1)CC(O)(c1ccccc1)C(F)(F)F (stereo not given)	31.4	104.7*	-57.5*	81.3*	72.6*	52.8*	98.7*	89.3*	44.5*	104.3*
O=C(/C=C/c1cccnc1)/C=C/c1cccnc1	96.4*	109.0*	3.0	94.9*	94.9*	75.4*	102.2*	108.0*	65.9*	106.6*
CP(=O)(Nc1cc(Cl)ccc1Cl)c1nc2c(s1)CCCC2 (stereo not given)	1.3	0.4	-6.9	-0.1	5.9	9.9	/	/	/	/
CCCC(=O)OCCNc1cc(Sc2nc3ccccc3[nH]2)c2nonc2c1[N+](=O)[O-]	-4.6	109.3*	-65.8*	50.1*	93.7*	92.3*	61.0*	110.1*	69.2*	74.1*	Mdm2 MdmX conf=103.2*
O=C1C=CC(=O)N1c1ccc2c(c1)C(NC(=O)C(F)(F)F)c1ccccc1-2 (stereo not given)	86.1*	102.5*	-9.4	34.5*	45.5*	39.6	56.4*	98.9*	10.5	16.5
CC[n+]1ccc(/C=C/c2ccc(N(C)C)cc2)c2ccccc21	88.3*	50.0	-12.8	27.7*	26.6	-50.2	32.2*	32.5*	/	/
SMILES	TRPM1 prom inh	Peg3 promoter	KKLEB cytotox	ABHD5-PLIN5 inh	HIF-2a inh	CF NFkB block	ABHD5-PLIN5 conf	HNF4 split-luc	HIF-2a conf	HIF-1a cs	others
Cc1cccc(C(=O)Nc2ccc(C(=O)/C=C/c3cccnc3)cc2)c1	26.8	109.3*	-16.2	67.6*	76.1*	38.4	101.5*	102.0*	-104.2	104.5*
CCOC(=O)c1ccc(Nc2ccc(-c3ccc(OC)c(OC)c3)nn2)cc1	-9.8	17.3	12.8	6.7	-3.6	12.4	/	/	/	/
CC(=O)Oc1ccc(N2C(=O)C3C4C=CC(CO)(O4)C3C2=O)cc1 (stereo not given)	11.8	25.9	-0.8	26.3*	-0.6	5.3	13.7	67.0*	/	/
O=C(/C=C/c1ccccc1)CC(O)(c1ccccc1)C(F)(F)C(F)F (stereo not given)	19.1	101.3*	-33.9	82.2*	70.3*	22.6	98.3*	77.0*	52.6*	105.8*
CC[n+]1c(/C=C/c2ccc(N(C)C)cc2)ccc2ccccc21	89.6*	49.4	-13.4	29.4*	-41.0	-35.0	26.6*	27.9*	/	/
CC1(C)NC(=O)N(CC(=O)OCC(=O)c2ccc(Br)s2)C1=O	-6.7	-15.8	-13.8	4.9	-6.5	0.1	/	/	/	/
COCCNC(=O)c1cc(-c2ccccc2)sc1N	/	/	/	27.9*	-53.6	/	0.9	-0.7	/	/
CCOc1ccc(NC(=S)NNc2ccnc3cc(Cl)ccc23)cc1	25.8	2.2	14.1	-10.8	0.4	-16.1	/	/	/	/
